Consider 15 compounds from PubChem BioAssay AID651919 (Sanford-Burnham Center for Chemical Genomics, 2012).

One may read the inhibition as the change of the read-out against control, counted positive when it falls.

C-X-C chemokine receptor type 6 (Homo sapiens), sequence (O00574 whole entry, looked up): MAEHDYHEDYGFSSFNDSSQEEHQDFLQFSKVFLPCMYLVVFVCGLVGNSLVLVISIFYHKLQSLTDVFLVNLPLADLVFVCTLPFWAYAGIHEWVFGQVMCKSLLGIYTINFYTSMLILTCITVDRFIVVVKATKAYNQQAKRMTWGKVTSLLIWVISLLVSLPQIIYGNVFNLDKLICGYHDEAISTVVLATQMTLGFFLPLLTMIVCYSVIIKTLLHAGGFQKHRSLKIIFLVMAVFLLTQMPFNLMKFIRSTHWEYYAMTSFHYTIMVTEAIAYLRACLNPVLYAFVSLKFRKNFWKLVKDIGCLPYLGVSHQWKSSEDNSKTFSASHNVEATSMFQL

The assay has as its target C-X-C chemokine receptor type 6 (Homo sapiens) (UniProt O00574). The assay is described as follows: CXCR6 and CXCR5 receptor antagonist panel, profiling panel, selectivity assay for CXCR6 antagonist project, cell-based, CHO-K1 PathHunter beta-arrestin, luminescence, set 4 (AID 651919). The note with it: run 1, at 79 µM (top of the series).
Regarding `COc1ccc(NC(=O)CN2C3CCCC2CC(NC(=O)c2cc(OC)c(OC)c(OC)c2)C3)cc1` (stereo not given), the inhibition is 66.4%. In the case of `COc1cccc(C(=O)NC2CC3CCCC(C2)N3CC(=O)Nc2ccc(F)cc2)c1` (stereo not given) it was -1.02%.

With `COc1ccc(NC(=O)CN2C3CCCC2CC(NC(=O)c2ccc(OC)c(OC)c2)C3)cc1` (stereo not given), the inhibition stood at 12.2%.

`COc1ccc(NC(=O)CN2C3CCCC2CC(NC(=O)c2ccc(OC)cc2)C3)cc1` (stereo not given): the inhibition is -3.32%. In the case of `COc1cc(OC)cc(C(=O)NC2CC3CCCC(C2)N3CC(=O)Nc2ccc(Cl)cc2)c1` (stereo not given) it was 5.14%; in that of `COc1ccc(C(=O)NC2CC3CCCC(C2)N3CC(=O)Nc2ccc(Cl)cc2)cc1OC` (stereo not given), 9.09%.

For the compound `COc1cccc(C(=O)NC2CC3CCCC(C2)N3CC(=O)Nc2ccc(C)cc2)c1` (stereo not given), the inhibition came out at 16.6%.

Take `COc1cc(OC)cc(C(=O)NC2CC3CCCC(C2)N3CC(=O)Nc2ccc(F)cc2)c1` (stereo not given): the inhibition was found to be 7.92%. Turning to `COc1ccc(NC(=O)CN2C3CCCC2CC(NC(=O)c2cc(OC)cc(OC)c2)C3)cc1` (stereo not given), the inhibition is 11.5%. In the case of `O=C(CN1C2CCCC1CC(NC(=O)c1ccccc1)C2)Nc1ccccc1` (stereo not given) it was 10.1%. In the case of `O=C(CN1C2CCCC1CC(NC(=O)c1ccc3c(c1)OCO3)C2)Nc1ccccc1` (stereo not given) it was 12.3%; in that of `COc1ccc(C(=O)NC2CC3CCCC(C2)N3CC(=O)Nc2ccc(C)cc2)cc1` (stereo not given), 13.2%.

In the case of `COc1cc(C(=O)NC2CC3CCCC(C2)N3CC(=O)Nc2ccc(F)cc2)cc(OC)c1OC` (stereo not given), the inhibition was 84.8%. In the case of `O=C(CN1C2CCCC1CC(NC(=O)c1ccc3c(c1)OCO3)C2)Nc1ccc(F)cc1` (stereo not given) it was -0.62%. In the case of `COc1cc(OC)cc(C(=O)NC2CC3CCCC(C2)N3CC(=O)Nc2ccccc2)c1` (stereo not given) it was 12.4%.
